The text below walks through data of PubChem BioAssay (Tox21).

Records with an inconclusive call do not appear. Active and inactive are the calls of the source. Calls follow the shape of the dose curve; as a rule, active = well fitted inhibition curve with a large enough effect in the repeat runs; inconclusive = weak or mixed curves; inactive = no such curve, though single readings can be large or run the other way.
% is scaled to controls: 0 for no effect and ±100 for the full control effect; potency is read from the fitted curve at half-maximal effect.

Cytochrome P450 2C9 (Homo sapiens), sequence (P11712 whole entry, looked up): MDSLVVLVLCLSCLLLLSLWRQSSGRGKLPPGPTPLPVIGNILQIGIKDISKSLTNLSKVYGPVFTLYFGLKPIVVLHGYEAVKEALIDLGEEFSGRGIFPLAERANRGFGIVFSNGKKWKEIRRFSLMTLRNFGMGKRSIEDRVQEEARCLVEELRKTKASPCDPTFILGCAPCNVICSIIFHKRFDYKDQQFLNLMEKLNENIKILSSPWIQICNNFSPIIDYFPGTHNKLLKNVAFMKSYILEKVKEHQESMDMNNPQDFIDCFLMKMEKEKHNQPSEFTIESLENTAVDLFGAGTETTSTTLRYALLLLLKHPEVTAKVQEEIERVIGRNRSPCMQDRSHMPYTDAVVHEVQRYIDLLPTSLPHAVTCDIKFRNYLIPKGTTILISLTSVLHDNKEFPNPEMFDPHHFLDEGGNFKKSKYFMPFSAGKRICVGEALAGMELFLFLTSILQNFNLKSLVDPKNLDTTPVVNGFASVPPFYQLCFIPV

The target of this assay is Cytochrome P450 2C9 (Homo sapiens) (UniProt P11712). Nature of the assay: Cytochrome P450 Family 2 Subfamily C Member 9 (CYP2C9) small molecule antagonists: luciferase reporter qHTS assay (AID 1671198). Also: nearly all actives have a fitted effect of over 50% in size. As to conditions: P450-Glo CYP2C9 enzyme assay, luciferin luminescence; series mostly up to 115 µM; activity change, negative = inhibition: at the top concentration. From the text:
U.S. Tox21 Program National Center for Advancing Translational Sciences [NCATS] U.S. Environmental Protection Agency [EPA] National Institutes of Environmental Health Sciences [NIEHS] National Toxicology Program [NTP] U.S. Food and Drug Administration [FDA] Tox21 Assay Overview: Cytochrome P450 (CYP) enzymes are membrane-bound hemeproteins that play a key role in metabolism of drugs and xenobiotics. Evaluation of the effect of chemicals on CYP isozymes is useful to minimize the adverse drug reactions and toxicities in drug development process. Tox21 chemicals were tested for their effect on CYP enzyme activities by using P450-Glo (TM) screening systems (Promega Corporation, Madison, WI). These systems provide a luminescent method containing proluciferin substrates and are converted to luciferin products by CYP isozymes. The luciferin products formed are detected with a luciferin detection reagent, and the amount of light produced is proportional to CYP activity. P450-Glo (TM) CYP2C9 screening system (Catalog. No. V9790) was used to detect the compounds that interfere in CYP2C9 activity.
Tox21 Assay Protocol Summary: Two ul of enzyme-substrate mix was dispensed into medium binding white/solid 1536-well plates (Greiner Bio-One North America Inc., Monroe, NC) using a BioRaptr Flying Reagent Dispenser (FRD, Beckman Coulter, Brea, CA). […] The assay plates were incubated at room temperature for 10 min. Then 2 ul of NADPH regeneration solution was added to each well of the assay plates using an FRD and incubated at 37C for 1 h. The reaction was stopped by adding 4 ul of detection reagent using an FRD and after 20 min incubation at room temperature the luminescence signal was measured using a ViewLux plate reader (Perkin Elmer, Shelton, CT). Data were expressed as relative luminescence units.
A general note: Reporter assays use an easily measured gene product as a stand-in for the process of interest.
For `CCCCC(CC)CNCC(CC)CCCC` (stereo not given), the “activity change, negative = inhibition” value is -1.34% (inactive).

Regarding `CC(COc1ccc(C(C)(C)C)cc1)OS(=O)OCCCl` (stereo not given), the “activity change, negative = inhibition” value is -19.9% (inactive).

For `CN(C)CCOC1=Cc2ccccc2Sc2ccc(Cl)cc21`, the “activity change, negative = inhibition” value was 0.16% [at 53 µM] (inactive).

Regarding `C=CC(C)=CCC=C(C)C`, the Potency is 63.3 µM (active).

With `CC(C)C(OC(=O)c1ccccc1)C(C)(C)COC(=O)c1ccccc1` (stereo not given), the Potency is 2 µM (active).

On to `Cc1ccnc2ccccc12`, for which the “activity change, negative = inhibition” value was 1.2% (inactive).

Take `CCCCC(=O)O[C@]1(C(=O)CO)[C@@H](C)C[C@H]2[C@@H]3CCC4=CC(=O)C=C[C@]4(C)[C@@]3(F)[C@@H](O)C[C@@]21C`: the Potency is 35.6 µM (active).

Regarding `O=C(O)c1c(O)c(-c2ccccc2)nc2ccccc12`, the Potency is 30.9 µM (active).

Consider `CN1C(=O)CC(C)(c2ccccc2)C1=O` (stereo not given), for which the “activity change, negative = inhibition” value is -18.5% [at 53 µM] (inactive).

For the compound `CO[Si](C)(OC)OC`, the “activity change, negative = inhibition” value is -8.6% (inactive).

In the case of `OC(CCCN1CCCCC1)(c1ccccc1)c1ccccc1`, the “activity change, negative = inhibition” value was -2.55% [at 53 µM] (inactive).

Turning to `CCCOc1ccc(S(=O)(=O)N2CCN(CC)CC2)cc1-c1nc2c(CC)n(Cc3ccccn3)nc2c(=O)[nH]1`, the Potency was 3.17 µM (active).

With `CC1(C)C(=O)N(Br)C(=O)N1Cl`, the Potency was 63.3 µM (active).

`CNCCCC1c2ccccc2C=Cc2ccccc21`: the “activity change, negative = inhibition” value was 0.0676% [at 53 µM] (inactive).

Regarding `CN(C)C(=O)Nc1ccc(Oc2ccc(Cl)cc2)cc1`, the Potency is 35.6 µM (active).

As for `CCCCCCCCCCCCCCCCBr`, the activity change, negative = inhibition was -1.68% [at 23.6 µM] (inactive).

Turning to `O=C(CCCN1CCC(O)(c2ccc(Br)cc2)CC1)c1ccc(F)cc1`, the “activity change, negative = inhibition” value is 14.8% [at 53 µM] (inactive).

Take `CCc1c2c(nc3ccc(OC(=O)N4CCC(N5CCCCC5)CC4)cc13)-c1cc3c(c(=O)n1C2)COC(=O)[C@]3(O)CC`: the “activity change, negative = inhibition” value is -2.57% [at 53 µM] (inactive).

On to `Cn1c(=O)c2c(ncn2CC(=O)O)n(C)c1=O`, for which the “activity change, negative = inhibition” value was -6.75% [at 53 µM] (inactive).

As to `OC/C(Br)=C(\Br)CO`, the “activity change, negative = inhibition” value is -14% (inactive).

As to `COc1cc2c(N3CCN(C(=O)Nc4ccc(OC(C)C)cc4)CC3)ncnc2cc1OCCCN1CCCCC1`, the “activity change, negative = inhibition” value is -5.84% [at 53 µM] (inactive).

`COc1cc2ncnc(Nc3ccc(F)c(Cl)c3)c2cc1OCCCN1CCOCC1`: the “activity change, negative = inhibition” value is -29% [at 53 µM] (inactive).

As to `Cc1cc(S(=O)(=O)O)ccc1N=Nc1c(O)ccc2ccccc12`, the Potency was 31.7 µM (active).

Regarding `CC(=N\O)/C(C)=N/O`, the “activity change, negative = inhibition” value was -11.8% (inactive).

Turning to `CC(C)CCCC(=O)O`, the “activity change, negative = inhibition” value was -8.21% (inactive).

Turning to `CCOC(=N)CC(=O)OCC`, the “activity change, negative = inhibition” value was -12.5% (inactive).

`Cc1cnc(C)c(C)n1`: the “activity change, negative = inhibition” value was -18.1% (inactive).

As for `O=C(CCCN1CCN(c2ccc(F)cc2)CC1)NC1c2ccccc2CSc2ccccc21` (stereo not given), the Potency was 6.92 µM (active).

As for `N#C/C(=C1/SC[C@@H](c2ccc(Cl)cc2Cl)S1)n1ccnc1`, the Potency is 0.389 µM (active).

Regarding `CC(=O)[C@H]1CC[C@H]2[C@@H]3C[C@H](C)C4=CC(=O)CC[C@]4(C)[C@H]3[C@@H](O)C[C@]12C`, the Potency is 1.23 µM (active).

For the compound `CCCCCCOC(=O)CCCCCCCC(=O)OCCCCCC`, the “activity change, negative = inhibition” value is -14.5% (inactive).

Take `Nc1nc(Cl)nc2c1ncn2[C@@H]1O[C@H](CO)[C@@H](O)[C@@H]1F`: the “activity change, negative = inhibition” value was -2.38% [at 53 µM] (inactive).

Regarding `O=C(O)c1ccc(CO)o1`, the “activity change, negative = inhibition” value was -4.73% (inactive).

On to `O=S1OCCO1`, for which the “activity change, negative = inhibition” value was -0.0253% (inactive).

Take `OCCSc1ccccc1`: the “activity change, negative = inhibition” value was -14.8% (inactive).

With `CCN(Cc1cccc(S(=O)(=O)O)c1)c1ccc(C(=C2C=CC(=[N+](CC)Cc3cccc(S(=O)(=O)[O-])c3)C=C2)c2ccccc2)cc1`, the Potency was 28 µM (active).

Take `N#C/C(=C1\SCC(c2ccccc2Cl)S1)n1ccnc1` (stereo not given): the Potency was 2.45 µM (active).

In the case of `CNC(=O)N(c1ccccc1)c1ccccc1`, the “activity change, negative = inhibition” value was -16.1% (inactive).

Consider `CCCCOC(=O)CCS`, for which the Potency is 63.3 µM (active).

For the compound `NC(=O)N(O)[C@@H]1COc2cc(OCc3ccccc3)ccc21`, the Potency is 7.96 µM (active).
